HMGR II inh: E. faecalis class II HMG-CoA reductase inhibition | inhibition, % at 10 µM | AID 1066 | purified E. faecalis HMGR, NADPH absorbance 340 nm kinetic | 190,000 tested, 0.41% active;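 active = inhibition above a set limit, the median over all tested compounds plus 3 SD, cut at about 9.5% in these data; inconclusive = no clear call, values can overlap the other calls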;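 also: enzyme runs in reverse so mevalonate oxidation gives rising NADPH absorbance; 0% = complete reaction with DMSO and 100% = background rate lacking mevalonate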
PHOSPHO1 block: blocks human PHOSPHO1 phosphatase activity. AID 1565. recombinant PHOSPHO1, absorbance phosphatase assay. inhibition, % at 13.3 µM. 290,000 tested, 1.1% active; in the data active = inhibition above about 60%
eIF4H inh: inhibitors of RNA binding by human eIF4H; inhibition, % at 35 µM; 290,000 tested, 0.94% active; eIF4H fluorescence polarization binding assay;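 also: calls also rest on retests at 20 µM and on dose response follow-up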
MLLE-PAM2 inh: inhibitors of microRNA-mediated deadenylation, human PABP1 MLLE binding | P11940 | GST-MLLE / FITC-PAM2 fluorescence polarization | inhibition, % at 20 µM | 360,000 tested, 0.36% active | AID 588489; in the data active = inhibition above about 35%, passing the limit was not always enough;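 also: plate controls were DMSO wells with GST-MLLE for no effect and wells lacking GST-MLLE protein for full effect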
Target sequence (P11940 whole entry, looked up): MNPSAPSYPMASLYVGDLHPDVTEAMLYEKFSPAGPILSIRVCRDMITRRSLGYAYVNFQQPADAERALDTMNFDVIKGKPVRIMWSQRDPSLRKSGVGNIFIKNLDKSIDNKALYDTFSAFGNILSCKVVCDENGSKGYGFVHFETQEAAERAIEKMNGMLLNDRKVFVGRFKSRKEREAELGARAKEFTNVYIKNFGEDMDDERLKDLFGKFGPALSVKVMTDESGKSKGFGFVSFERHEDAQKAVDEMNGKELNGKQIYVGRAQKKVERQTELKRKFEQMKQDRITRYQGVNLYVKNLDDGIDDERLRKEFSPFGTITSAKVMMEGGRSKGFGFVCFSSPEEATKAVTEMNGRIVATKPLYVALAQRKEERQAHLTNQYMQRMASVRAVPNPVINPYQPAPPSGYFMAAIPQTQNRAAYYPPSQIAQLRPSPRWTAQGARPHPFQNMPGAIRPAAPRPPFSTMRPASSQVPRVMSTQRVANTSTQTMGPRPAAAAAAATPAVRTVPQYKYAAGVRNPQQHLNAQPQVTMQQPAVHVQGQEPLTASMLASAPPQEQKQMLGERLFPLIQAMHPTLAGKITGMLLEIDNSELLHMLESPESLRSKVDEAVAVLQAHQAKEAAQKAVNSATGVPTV
PABP FP inh: PABP-poly(A) binding inhibition | PABP-poly(A) RNA binding, fluorescence polarization | P11940 | 290,000 tested, 1% active | calls only at 35 µM;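 also: calls also rest on retests at 20 µM and on dose response follow-up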
Starred values were filed as active, the others as inactive; i = inactive; ? = inconclusive; / = not tested or not shown; + = active, no number. Compounds with a hit are over-represented: about 2.4% of the library has one in this group of screens. Unless noted, no rule for the calls is given here.

SMILES	HMGR II inh	PHOSPHO1 block	eIF4H inh	MLLE-PAM2 inh	PABP FP inh
CCC(=O)N1CCN(c2ccc(NC(=S)NC(=O)c3ccc(OC)c([N+](=O)[O-])c3)cc2)CC1	-4	24	-3	42*	i
COc1ccc2nc(C)cc(N3CCN(S(=O)(=O)c4ccccc4F)CC3)c2c1	/	/	/	-3	/
Cc1cc(Oc2cc(N)cc([N+](=O)[O-])c2)ccc1Cl	-1	-17	0	18	i
CCN(CC)S(=O)(=O)c1cccc(C(=O)N/N=C2\CC(=O)CC(C)(C)C2)c1	-3	-25	9	-26	i
O=C(Nc1ccc(S(=O)(=O)Nc2nccs2)cc1)c1cccc(N2C(=O)c3ccccc3C2=O)c1	0	-3	101	-15	i
Cc1ccc(S(=O)(=O)N2CC3(O)CN(C(=O)OC(C)C)N(C(=O)OC(C)C)CC3(OC(=O)NCc3ccco3)C2)cc1 (configuration not stated)	/	/	/	-5	/
O=C(Nc1ccc(C(=O)N2CCOCC2)cc1)c1ccccc1Cl	/	/	/	14	/
CCn1c(SCC(=O)N2CCOCC2)nnc1C(C)NC(=O)c1ccccc1 (configuration not stated)	/	63*	-3	3	i
COC(=O)C1=C(C(=O)OC)SC(=C2C(=S)C(C)(C)N(C(=O)CC(C)C)c3ccccc32)S1	-3	84*	0	26	i
Nc1nonc1-c1nc2ccccc2n1CC(=O)N/N=C/c1ccc(-c2cccc(C(=O)O)c2)o1	-9	-1	86*	3	+
COc1ccc2c(C(=O)CN3CCSCC3)c[nH]c2c1	/	10	3	-16	i
O=C1CC(c2ccco2)CC(O)=C1C=NCCN1CCNCC1 (configuration not stated)	-4	-3	95*	-2	+
Cc1ccc2c(c1)c1ccc3c(c1n2C)C(=O)C=CC3=O	/	37	24	42*	i
COc1ccc2c(C)cc3n[nH]c(=S)n3c2c1	/	67*	-11	-7	i
S=c1nc(-c2ccc(Br)cc2)oc2c1CCCC2	-5	37	6	31	i
O=C(NCc1ccccc1Cl)c1ccc(Cn2cc(C(F)(F)F)ccc2=O)cc1	-1	65*	7	2	i
CCCc1nc2ccc(Cl)cn2c1Cc1ccsc1	/	/	/	44*	/
COc1ccc(N2CSC3=C(C#N)C(c4cccc(OC)c4OC)CC(=O)N3C2)cc1 (configuration not stated)	1	83*	14	-35	i
COc1ccccc1N1CCN(C(=O)[C@H](C)NS(=O)(=O)c2ccc3c(c2)OCCCO3)CC1	/	/	/	41*	/
Cc1cc(-c2n[nH]c(=S)o2)c(C)n1-c1ccccc1	3	101*	-3	/	i
O=C(CN1CCN(Cc2ccccc2)CC1)c1c[nH]c2ccccc12	-5	80*	-8	-80	i
COc1ccc(OC)c2c1C(=O)c1ccccc1C2=O	-2	95*	33	/	+
COc1ccc2cc3c(N)c(C(=O)N4CCCC4)sc3nc2c1	4	-16	4	/	i
CCCNC(=O)C1(C)CCN(Cc2ccc(C)c3ccccc23)C1 (configuration not stated)	/	/	/	8	/
Cc1ccc(-n2c(Cc3cccn3C)nnc2SCC(=O)NCc2ccco2)cc1	-8	78*	2	-11	i
SMILES	HMGR II inh	PHOSPHO1 block	eIF4H inh	MLLE-PAM2 inh	PABP FP inh
COc1cc(C2=NC(CO)(CO)CO2)cc(OC)c1OC	-7	36	2	5	i
CCOC(=O)c1c(C)[nH]c(C)c1C(=O)CSc1nnc(-c2ccncc2)n1Cc1ccccc1	-9	56	4	-8	i
Cc1c(-n2c(SCC(=O)O)nnc2-c2ccccc2Br)c(=O)n(-c2ccccc2)n1C	/	30	-11	4	i
O=C1NCCCC1C(=O)Nc1ccccc1C(F)(F)F (configuration not stated)	+	15	1	-3	i
Cc1[nH]c2ccccc2c1N=Nc1cccc(C(=O)O)c1	-4	3	-5	-11	i
O=C(NC(=S)Nc1ccc(Cc2ccncc2)cc1)c1ccccc1F	-6	63*	-4	27	i
Cc1cccnc1NC(=O)c1ccc(Cl)c(S(=O)(=O)N2CCCCC2)c1	/	/	/	9	/
NC(=O)c1c(NC(=O)CSc2nnc(-c3ccco3)n2-c2ccccc2)sc2c1CCC2	1	82*	87*	-9	+
COc1cccc(CNC(=O)c2ccccc2-c2ccccc2)c1	/	25	3	-10	i
Cc1nc(C(F)(F)F)ccc1C(=O)N1CCC1(C)C(=O)NCc1ccc(Cl)cc1 (configuration not stated)	/	/	/	14	/
Cc1cc(NS(=O)(=O)c2ccc(NC(=O)c3ccc([N+](=O)[O-])cc3)cc2)nc(C)n1	/	/	/	4	/
N#C/C(=C/c1ccc(F)cc1)c1nnc(NC(=O)c2ccccc2)s1	/	10	88*	-19	+
O=C(O)c1ccc(NCc2cccc(Br)c2)cc1	-4	4	+	-1	+
CS(=O)(=O)NCCSCc1ccccc1	-4	0	-4	0	i
O=C(/C=C/c1ccco1)NCc1ccco1	/	19	86*	-11	+
O=C(NCc1ccc(F)cc1)c1c2c(nc3ccccc13)CCN(Cc1ccccc1)C2	3	-2	+	-2	+
O=C(C[n+]1cc(Br)cc2ccccc21)c1ccc(Br)cc1	/	24	81	-33	+
Cc1cc(C(=O)CSc2nnc3c(Cl)cc(Cl)cn23)c(C)n1C	1	-72	15	-36	i
CCOC(=O)C1=C(C)NC(=O)NC1c1ccco1 (configuration not stated)	0	-10	29	-2	i
COc1ccc(Nc2ncccc2C(=O)NCc2ccccc2)cc1	-4	-1	5	8	i
C[N+](C)(C)CCN(Cc1ccc(Cl)cc1)c1ccccn1	-6	-44	-2	-131	+
Cc1cc(C)cc(C(=O)NCC(=O)OCC(=O)N2c3ccccc3NC(=O)C2(C)C)c1	-5	-6	76*	8	+
COc1cc(OC)c([N+](=O)[O-])cc1/C=N/NC(=O)c1ccncc1	0	36	59*	22	+
O=C1c2ccccc2-c2cccnc21	/	14	-6	-13	i
Cc1noc(/C=C/c2cccs2)c1S(=O)(=O)N1CCC(C(=O)NCCCN2CCC(C)CC2)CC1	-8	-16	-6	-11	i
COc1ccc(C(=O)Nc2nnc(-c3ccco3)s2)cc1	-3	73*	34	-7	i
Cc1cc(Cl)ccc1OCc1n[nH]c(=S)n1C1CCCCC1	-5	55	5	-53	i
C#Cc1ccc(C(=O)NCc2ccc(N3CCCC3=O)cc2)cc1	-3	37	61	15	+
CN(C[C@H](Cc1ccccc1)N(CCN(CCc1ccccc1)N=O)N=O)N=O	-2	39	-8	-9	+

Source: PubChem BioAssay (several laboratories)
